This note sets out measurements from PubChem BioAssay (EPA / NIEHS).

Assay [1] is described as follows: BSK_SAg_PBMCCytotoxicity: PBMC Cytotoxicity Assessment in the BioMAP Diversity Plus: SAg Assay (AID 2283093).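 Further: fitted both ways against DMSO so a hit may be loss or gain of signal.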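 On AC50: PBMC superantigen activated with SEB plus TSST-1 one hour after compound addition.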 The note with it: primary human HUVEC with PBMC. In a few lines:
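PBMC viability by Alamar Blue reduction, fluorescence read at 546/580 nm after 6 h dye exposure. Cells were dosed 1 h before SEB plus TSST-1 activation (20 ng/mL final each), then held 90 h; endothelial/PBMC human co-culture.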

Read-out in assay [2]: Interleukin-8 (IL8), CXCL8 (gene 3576)
The assay is described as follows: BSK_SAg_IL8: BioMAP Diversity Plus: SAg Assay for Interleukin-8 (IL8) Biomarker Activity (AID 2283094). The note with it: primary human HUVEC with PBMC; actives raise or lower the signal. A digest of the protocol:
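HUVEC/PBMC co-culture, 24 h post-dose; IL-8 by ELISA. Gain or loss of signal fitted bidirectionally vs DMSO baseline.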

Assay [3] can be described thus: BSK_SAg_Proliferation: Cell Proliferation Assessment in the BioMAP Diversity Plus: SAg Assay (AID 2283095).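 Further: relative cell number as total protein by SRB absorbance in sub-confluent culture.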 The note with it: primary human HUVEC with PBMC. A digest of the protocol:
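HUVEC/PBMC co-culture, 96-well. TCA-fixed (10%), 0.1% SRB stain, A560 at 96 h. Protein content used as viability readout; bidirectional fitting vs DMSO control.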

Assay [4] is described as follows: BSK_SAg_SRB: Viability Assessment in the BioMAP Diversity Plus: SAg Assay (AID 2283096).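 Further: cells read one day after compound addition; hits may be either gain or loss of signal compared with DMSO.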 The note with it: primary human HUVEC with PBMC. A digest of the protocol: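 Compounds were added to a human vascular co-culture of umbilical vein endothelium and PBMC. After 24 h, parallel cultures were fixed with 10% TCA, stained with 0.1% sulforhodamine B and read at 560 nm. Gain or loss of signal was fitted relative to DMSO.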

Assay [5] has as its target human AMP-activated Protein Kinase, alpha 1 (AMPKa1), PRKAA1 (gene 5562) (UniProt Q13131). In words: NVS_ENZ_hAMPKa1: NovaScreen (NVS) Enzymatic Assay for human AMP-activated Protein Kinase, alpha 1 (AMPKa1) (AID 2283130; active means hit-call score of the fitted dose curve at least 0.9, where 1 is the maximum). A digest of the protocol:
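Compounds were screened in duplicate at 25 uM, and those reaching ~30% inhibition were titrated up to 50 uM. The enzyme was recombinant human AMPKα1, and kinase turnover was read by fluorescence/mobility shift 1 h post-dosing as loss of signal versus DMSO.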

Assay [6] deals with Cytochrome P450 2C18 (Homo sapiens) (UniProt P33260). The assay is described as follows: NVS_ADME_hCYP2C18: NovaScreen (NVS) CYP450-related Enzyme Activity (ADME) Assay for human CYP2C18 (AID 2283103). A digest of the protocol: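 Enzyme activity measured by fluorescence 0.5 h after compound addition, using recombinant CYP2C18 and a specific substrate. Actives from duplicate 10 uM screening were retested in concentration series (top 20 uM); acetonitrile served as negative baseline.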

The target in assay [7] is Cytochrome P450 2C19 (Homo sapiens) (UniProt P33261). The assay is described as follows: NVS_ADME_hCYP2C19: NovaScreen (NVS) CYP450-related Enzyme Activity (ADME) Assay for human CYP2C19 (AID 2283113; active means hit-call score of the fitted dose curve at least 0.9, where 1 is the maximum;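 on AC50: potency for inhibition seen as loss of fluorescent signal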). A digest of the protocol:
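Cell-free assay of recombinant human CYP2C19 expressed in insect cells, with a fluorogenic substrate; fluorescence intensity read 1 hour after dosing. Loss of signal relative to acetonitrile negative control indicates inhibition. Primary screen at 10 uM in duplicate, then concentration series.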

Assay [8] concerns the target rat CYP2C11, Cyp2c11 (gene 29277) (UniProt P08683). The assay is described as follows: NVS_ADME_rCYP2C11: NovaScreen (NVS) CYP450-related Enzyme Activity (ADME) Assay for rat CYP2C11 (AID 2283118; active means hit-call score of the fitted dose curve at least 0.9, where 1 is the maximum). A digest of the protocol:
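Screened first at 10 uM in duplicate, hits followed by concentration-response. Recombinant rat enzyme activity monitored by fluorescence 0.33 h post-dosing, normalised to acetonitrile negative control.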

Assay [9] concerns the target rat CYP2C13, Cyp2c13 (gene 171521) (UniProt P20814). In words: NVS_ADME_rCYP2C13: NovaScreen (NVS) CYP450-related Enzyme Activity (ADME) Assay for rat CYP2C13 (AID 2283121; active means hit-call score of the fitted dose curve at least 0.9, where 1 is the maximum). In a few lines: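 Inhibition is read as decreased fluorescent product formation, referenced to acetonitrile vehicle. Cell-free recombinant rat Cyp2c13 reaction ran 0.75 hour; compounds first at 10 uM in duplicate, then concentration series for actives.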

The next assay relates to rat CYP3A1, gene 25642. In words: NVS_ADME_rCYP3A1: NovaScreen (NVS) CYP450-related Enzyme Activity (ADME) Assay for rat CYP3A1 (AID 2283126; active means hit-call score of the fitted dose curve at least 0.9, where 1 is the maximum). In a few lines: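 Compounds went first at 10 uM duplicate, then to series with 20 uM maximum. Fluorescence from substrate turnover by the recombinant enzyme was measured 0.5 h post-dosing, inhibition scored against acetonitrile vehicle.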

The target of assay [10] is human CYP2B6, CYP2B6 (gene 1555) (UniProt P20813). The assay is described as follows: NVS_ADME_hCYP2B6: NovaScreen (NVS) CYP450-related Enzyme Activity (ADME) Assay for human CYP2B6 (AID 2283101; active means hit-call score of the fitted dose curve at least 0.9, where 1 is the maximum). In a few lines: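 Recombinant human CYP2B6 with fluorogenic substrate, read by fluorescence intensity 1 h after dosing. Primary screen in duplicate at 10 uM, actives followed in concentration series; signal loss relative to acetonitrile control.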
Sequence of human CYP2B6, CYP2B6 (gene 1555) (P20813 whole entry, looked up): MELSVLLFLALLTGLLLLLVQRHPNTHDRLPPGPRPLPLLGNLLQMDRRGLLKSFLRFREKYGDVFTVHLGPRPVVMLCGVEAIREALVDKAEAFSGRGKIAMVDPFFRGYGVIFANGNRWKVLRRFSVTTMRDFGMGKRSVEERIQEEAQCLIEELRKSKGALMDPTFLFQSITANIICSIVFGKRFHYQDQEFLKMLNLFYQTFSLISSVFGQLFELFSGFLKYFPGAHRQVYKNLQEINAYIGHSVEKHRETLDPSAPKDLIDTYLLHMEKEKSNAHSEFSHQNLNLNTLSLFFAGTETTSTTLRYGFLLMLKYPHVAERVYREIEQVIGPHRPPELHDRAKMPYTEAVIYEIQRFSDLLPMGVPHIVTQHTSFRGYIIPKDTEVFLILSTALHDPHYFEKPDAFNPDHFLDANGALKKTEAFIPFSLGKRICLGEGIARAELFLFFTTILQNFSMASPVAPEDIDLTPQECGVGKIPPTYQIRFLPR

Assay [11] concerns the target human CYP2C9, CYP2C9 (gene 1559) (UniProt P11712). In words: NVS_ADME_hCYP2C9: NovaScreen (NVS) CYP450-related Enzyme Activity (ADME) Assay for human CYP2C9 (AID 2283108; active means hit-call score of the fitted dose curve at least 0.9, where 1 is the maximum). In a few lines:
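Recombinant human CYP2C9 expressed in SF9 cells, fluorogenic substrate, fluorescence read 0.75 h after dosing. Chemicals first run in duplicate at 10 uM, with actives followed in concentration series; loss of signal versus acetonitrile baseline.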

The target of assay [12] is human CYP19A1, CYP19A1 (gene 1588) (UniProt P11511). The assay is described as follows: NVS_ADME_hCYP19A1: NovaScreen (NVS) CYP450-related Enzyme Activity (ADME) Assay for human CYP19A1 (AID 2283098; active means hit-call score of the fitted dose curve at least 0.9, where 1 is the maximum). In a few lines:
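Fluorescence intensity read-out; activity taken as signal loss relative to acetonitrile vehicle. Extracted enzyme, specific substrate, no cells, 0.5 h exposure. Duplicate single-point screen at 10 uM, then concentration–response follow-up for actives.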

The target in assay [13] is human CYP1A2, CYP1A2 (gene 1544) (UniProt P05177). The assay is described as follows: NVS_ADME_hCYP1A2: NovaScreen (NVS) CYP450-related Enzyme Activity (ADME) Assay for human CYP1A2 (AID 2283102; active means hit-call score of the fitted dose curve at least 0.9, where 1 is the maximum;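 further: potency for inhibition since loss of fluorescence marks reduced CYP1A2 activity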). A digest of the protocol: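 Cell-free recombinant human CYP1A2 expressed in insect cells, with fluorogenic substrate; fluorescence intensity read 0.5 h after dosing. Loss of signal relative to acetonitrile baseline scored. Primary screen in duplicate at 10 uM; actives retested in concentration series.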
Sequence of human CYP1A2, CYP1A2 (gene 1544) (P05177 whole entry, looked up): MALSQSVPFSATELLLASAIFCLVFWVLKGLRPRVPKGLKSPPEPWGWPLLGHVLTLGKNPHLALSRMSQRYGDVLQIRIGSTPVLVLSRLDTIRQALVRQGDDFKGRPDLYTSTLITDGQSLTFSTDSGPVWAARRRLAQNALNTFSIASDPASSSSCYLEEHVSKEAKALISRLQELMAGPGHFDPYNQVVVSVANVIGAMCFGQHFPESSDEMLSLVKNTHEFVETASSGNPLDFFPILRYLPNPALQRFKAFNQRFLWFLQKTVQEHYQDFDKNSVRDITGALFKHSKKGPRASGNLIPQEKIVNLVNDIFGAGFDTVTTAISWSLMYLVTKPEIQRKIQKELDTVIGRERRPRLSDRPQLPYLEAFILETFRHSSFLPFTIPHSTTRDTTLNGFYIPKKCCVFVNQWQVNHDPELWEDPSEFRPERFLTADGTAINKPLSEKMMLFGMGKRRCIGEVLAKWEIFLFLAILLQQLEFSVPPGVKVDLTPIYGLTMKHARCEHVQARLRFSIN

Assay [14] concerns the target Cytochrome P450 3A4 (Homo sapiens) (UniProt P08684). In words: NVS_ADME_hCYP3A4: NovaScreen (NVS) CYP450-related Enzyme Activity (ADME) Assay for human CYP3A4 (AID 2283110; active means hit-call score of the fitted dose curve at least 0.9, where 1 is the maximum). A digest of the protocol: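 Recombinant CYP3A4 from insect cells, fluorescence enzyme read-out, 0.33 h after chemical addition. Acetonitrile = negative control/baseline. Primary HTS: 10 uM in duplicate; actives re-tested in concentration series.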

Assay [15] deals with human CYP2D6, CYP2D6 (gene 1565) (UniProt P10635). In words: NVS_ADME_hCYP2D6: NovaScreen (NVS) CYP450-related Enzyme Activity (ADME) Assay for human CYP2D6 (AID 2283107; active means hit-call score of the fitted dose curve at least 0.9, where 1 is the maximum). In a few lines: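 Cell-free assay using recombinant enzyme expressed in insect cells, with fluorescence-intensity readout of enzyme activity 1 hour after chemical dosing. Loss of signal versus acetonitrile negative control indicates inhibition. Primary screen ran in duplicate at 10 uM; actives were retested in concentration series.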

Assay [16] concerns the target rat CYP1A2, Cyp1a2 (gene 24297) (UniProt P04799). The assay is described as follows: NVS_ADME_rCYP1A2: NovaScreen (NVS) CYP450-related Enzyme Activity (ADME) Assay for rat CYP1A2 (AID 2283115; active means hit-call score of the fitted dose curve at least 0.9, where 1 is the maximum). A digest of the protocol: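 Primary testing ran in duplicate at 10 uM, with actives re-tested across concentration series. Fluorescence intensity from substrate turnover by recombinant protein, measured 1 hour post-dosing, with signal loss scored against acetonitrile vehicle.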

Several values for one entry are separate records, joined by “and”; a condition that tells them apart may be missing. Identical values can stand only once. Records with an inconclusive call do not appear. Activity calls are given as the source filed them. How the source made its calls, unless noted: active means hit-call score of the fitted dose curve at least 0.9, where 1 is the maximum; inactive means score below 0.9.

Sequence of human AMP-activated Protein Kinase, alpha 1 (AMPKa1), PRKAA1 (gene 5562) (Q13131 whole entry, looked up): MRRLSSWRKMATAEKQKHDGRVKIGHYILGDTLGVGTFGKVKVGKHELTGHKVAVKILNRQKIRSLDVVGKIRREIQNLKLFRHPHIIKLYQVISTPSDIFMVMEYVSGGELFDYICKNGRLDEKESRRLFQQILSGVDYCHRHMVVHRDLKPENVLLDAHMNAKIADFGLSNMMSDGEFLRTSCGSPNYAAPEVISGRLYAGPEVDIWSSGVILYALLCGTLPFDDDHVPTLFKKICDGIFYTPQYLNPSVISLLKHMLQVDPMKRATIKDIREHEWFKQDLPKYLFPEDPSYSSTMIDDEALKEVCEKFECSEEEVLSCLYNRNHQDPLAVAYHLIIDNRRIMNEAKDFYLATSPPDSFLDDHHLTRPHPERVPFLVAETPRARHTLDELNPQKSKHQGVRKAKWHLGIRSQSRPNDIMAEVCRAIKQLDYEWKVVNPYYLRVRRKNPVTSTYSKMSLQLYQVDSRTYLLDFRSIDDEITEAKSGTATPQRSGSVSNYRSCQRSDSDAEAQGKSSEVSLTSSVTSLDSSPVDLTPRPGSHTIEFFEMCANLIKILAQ
Sequence of human CYP2C9, CYP2C9 (gene 1559) (P11712 whole entry, looked up): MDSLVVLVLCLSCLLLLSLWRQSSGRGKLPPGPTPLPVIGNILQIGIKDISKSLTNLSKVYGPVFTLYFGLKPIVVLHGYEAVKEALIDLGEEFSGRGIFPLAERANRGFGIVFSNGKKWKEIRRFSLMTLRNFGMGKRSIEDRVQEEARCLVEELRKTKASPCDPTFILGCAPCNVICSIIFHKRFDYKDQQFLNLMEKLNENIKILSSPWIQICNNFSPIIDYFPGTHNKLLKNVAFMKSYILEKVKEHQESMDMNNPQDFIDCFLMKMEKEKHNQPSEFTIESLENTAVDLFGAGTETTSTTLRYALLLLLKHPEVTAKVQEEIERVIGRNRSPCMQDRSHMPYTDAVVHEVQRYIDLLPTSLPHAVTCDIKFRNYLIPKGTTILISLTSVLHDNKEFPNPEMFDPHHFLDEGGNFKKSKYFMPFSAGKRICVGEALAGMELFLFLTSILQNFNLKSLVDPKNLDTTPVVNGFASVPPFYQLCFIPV
Sequence of Cytochrome P450 3A4 (Homo sapiens) (P08684 whole entry, looked up): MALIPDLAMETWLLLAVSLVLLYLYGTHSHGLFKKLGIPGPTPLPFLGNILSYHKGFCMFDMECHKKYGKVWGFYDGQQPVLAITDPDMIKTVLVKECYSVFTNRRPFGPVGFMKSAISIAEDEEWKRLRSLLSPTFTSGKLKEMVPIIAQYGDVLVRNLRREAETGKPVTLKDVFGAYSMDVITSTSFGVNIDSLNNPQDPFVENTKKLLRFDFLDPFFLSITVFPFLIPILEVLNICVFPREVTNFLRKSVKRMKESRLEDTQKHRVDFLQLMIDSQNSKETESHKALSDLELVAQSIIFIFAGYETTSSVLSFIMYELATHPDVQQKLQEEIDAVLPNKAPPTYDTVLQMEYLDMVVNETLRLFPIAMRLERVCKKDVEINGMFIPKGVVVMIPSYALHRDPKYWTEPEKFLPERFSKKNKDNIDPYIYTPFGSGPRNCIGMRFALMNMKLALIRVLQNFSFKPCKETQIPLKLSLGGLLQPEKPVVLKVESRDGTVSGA
Sequence of rat CYP2C13, Cyp2c13 (gene 171521) (P20814 whole entry, looked up): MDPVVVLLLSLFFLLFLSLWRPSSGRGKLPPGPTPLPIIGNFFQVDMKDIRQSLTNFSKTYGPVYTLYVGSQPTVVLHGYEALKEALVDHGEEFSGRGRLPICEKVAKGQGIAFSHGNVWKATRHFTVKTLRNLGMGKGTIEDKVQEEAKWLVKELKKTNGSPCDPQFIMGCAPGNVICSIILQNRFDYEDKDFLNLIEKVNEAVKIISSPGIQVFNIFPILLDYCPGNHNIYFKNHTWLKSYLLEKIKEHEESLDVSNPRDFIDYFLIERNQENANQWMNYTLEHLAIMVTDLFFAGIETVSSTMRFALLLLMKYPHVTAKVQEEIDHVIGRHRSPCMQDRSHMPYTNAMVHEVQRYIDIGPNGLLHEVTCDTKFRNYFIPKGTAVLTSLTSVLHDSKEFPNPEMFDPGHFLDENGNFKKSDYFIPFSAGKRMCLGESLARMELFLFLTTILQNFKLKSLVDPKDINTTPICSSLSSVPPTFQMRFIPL
Sequence of rat CYP2C11, Cyp2c11 (gene 29277) (P08683 whole entry, looked up): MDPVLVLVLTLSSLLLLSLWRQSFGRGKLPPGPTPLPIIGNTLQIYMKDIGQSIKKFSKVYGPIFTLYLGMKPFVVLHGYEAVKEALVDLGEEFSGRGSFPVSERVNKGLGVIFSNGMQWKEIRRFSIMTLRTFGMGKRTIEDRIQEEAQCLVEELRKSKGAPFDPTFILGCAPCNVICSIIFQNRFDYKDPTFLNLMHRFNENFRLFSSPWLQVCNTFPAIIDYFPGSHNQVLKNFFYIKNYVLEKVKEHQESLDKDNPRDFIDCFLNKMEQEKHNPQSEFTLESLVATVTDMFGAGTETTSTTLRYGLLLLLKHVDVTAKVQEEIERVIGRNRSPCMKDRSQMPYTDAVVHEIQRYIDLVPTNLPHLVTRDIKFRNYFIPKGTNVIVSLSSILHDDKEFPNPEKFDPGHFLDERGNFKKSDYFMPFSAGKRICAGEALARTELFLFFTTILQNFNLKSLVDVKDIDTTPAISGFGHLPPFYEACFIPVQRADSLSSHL
Sequence of human CYP19A1, CYP19A1 (gene 1588) (P11511 whole entry, looked up): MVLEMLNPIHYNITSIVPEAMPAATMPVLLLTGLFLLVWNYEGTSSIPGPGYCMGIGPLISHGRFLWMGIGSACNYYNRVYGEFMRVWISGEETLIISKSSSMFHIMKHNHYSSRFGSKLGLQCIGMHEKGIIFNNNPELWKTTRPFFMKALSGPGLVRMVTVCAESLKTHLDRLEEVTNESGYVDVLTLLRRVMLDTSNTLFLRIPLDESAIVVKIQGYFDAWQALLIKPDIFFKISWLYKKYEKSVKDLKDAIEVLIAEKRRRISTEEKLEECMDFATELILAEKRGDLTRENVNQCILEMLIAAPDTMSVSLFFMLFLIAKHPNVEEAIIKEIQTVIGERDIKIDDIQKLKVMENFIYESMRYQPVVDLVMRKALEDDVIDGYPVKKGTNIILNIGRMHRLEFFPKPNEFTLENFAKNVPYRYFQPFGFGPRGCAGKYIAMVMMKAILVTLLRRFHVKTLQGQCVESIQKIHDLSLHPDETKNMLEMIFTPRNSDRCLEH
Sequence of rat CYP1A2, Cyp1a2 (gene 24297) (P04799 whole entry, looked up): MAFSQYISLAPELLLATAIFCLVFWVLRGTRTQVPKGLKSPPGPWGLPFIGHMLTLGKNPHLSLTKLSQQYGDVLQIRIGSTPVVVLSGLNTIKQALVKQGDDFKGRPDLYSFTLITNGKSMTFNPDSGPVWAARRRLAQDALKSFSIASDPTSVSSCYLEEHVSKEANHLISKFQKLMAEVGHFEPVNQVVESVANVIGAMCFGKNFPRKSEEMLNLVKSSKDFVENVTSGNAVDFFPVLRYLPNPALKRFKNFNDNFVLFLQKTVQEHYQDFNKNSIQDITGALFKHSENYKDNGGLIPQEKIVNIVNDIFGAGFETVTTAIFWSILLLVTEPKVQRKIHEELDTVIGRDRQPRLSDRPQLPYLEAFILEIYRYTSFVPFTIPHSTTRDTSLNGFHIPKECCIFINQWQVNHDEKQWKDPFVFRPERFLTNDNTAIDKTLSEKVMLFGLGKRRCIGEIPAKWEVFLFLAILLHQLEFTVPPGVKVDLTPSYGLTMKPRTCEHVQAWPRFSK

On to `N#Cc1cccnc1`, for which the result in assay [1], in [2], in assay [3], in assay [4] and in [5] was inactive.

In general, AC50 refers to the concentration giving half of the maximal activity seen. With `CC1(C)[C@H](C(=O)O[C@H](C#N)c2cccc(Oc3ccccc3)c2)[C@@H]1/C=C(\Cl)C(F)(F)F`, the outcome is “inactive” in assay [1]; “inactive” in [2]; “inactive” in [4]; “inactive” in assay [8]; “inactive” in assay [9]; “inactive” in the assay on rat CYP3A1, gene 25642. In addition, the AC50 in [3] was 17.1 µM (active) and 3.97 µM (active); in assay [6], 0.951 µM (active); in [7] it was 848 nM (active) and 3.32 µM (active).

Take `CCOP(=O)(OCC)OC(=CCl)c1ccc(Cl)cc1Cl`: the outcome in assay [1], in assay [2], in [3] and in assay [4] was inactive. Moreover, the AC50 in assay [7] is 1.45 µM (active).

For `O=C(N[C@H]1CN2CCC1CC2)c1ccc2c(c1)OCCO2`, the outcome in [1], in [2], in assay [3], in assay [4] and in assay [5] was inactive.

Take `CC(C)=CC1C(C(=O)OCc2cccc(Oc3ccccc3)c2)C1(C)C` (stereo unspecified): the result in assay [1] and in [2] was inactive. Also, the results for the AC50 in assay [3] and in assay [4] were 26.3 µM (active) and 24.9 µM (active), respectively.

`CC(C)(C)c1ccccc1O`: the result in [1], in [2], in assay [3], in [4] and in assay [10] was inactive.

Regarding `CCCCCCCCCCCCc1cccc(S(=O)(=O)O)c1`, the result in assay [1], in assay [2], in [3], in [4] and in assay [5] was inactive.

Regarding `OCCN(CCO)CCO`, the result in assay [1], in assay [2], in [3] and in [4] was inactive.

Regarding `Oc1ccc(Cc2ccc(O)cc2)cc1`, the outcome in assay [1], in assay [2], in [3] and in [4] was inactive. In addition, the AC50 in [11] was 0.321 µM (active).

As to `CC(C=O)Cc1ccc2c(c1)OCO2` (stereo unspecified), the outcome in [1], in [2], in assay [3] and in assay [4] was inactive. Further, the AC50 in assay [7] was 5 µM (active).

Regarding `CCCCCCCCCCCCOS(=O)(=O)O`, the compound was called inactive in [5].

Turning to `O=c1nc(O)n(Cl)c(=O)n1Cl`, the compound was classed as inactive in [12].

Regarding `CC(C)O.CC(C)O.OCCN(CCO)CCO.OCCN(CCO)CCO.[Ti]`, the outcome in [1], in assay [2], in [3] and in assay [4] was inactive. The AC50 in assay [5] is 1.5 µM (active).

Consider `CCOCn1c(-c2ccc(Cl)cc2)c(C#N)c(Br)c1C(F)(F)F`, for which the AC50 in [13] is 1.35 µM (active).

As to `Cc1cc(C(C)(C)c2ccc(O)c(C)c2)ccc1O`, the AC50 in assay [1] is 15.7 µM (active); in assay [3] it was 18.2 µM (active); in assay [11], 0.942 µM (active); in assay [7] it was 1.04 µM (active). Besides, the outcome in assay [2], in [4] and in [14] was inactive.

Regarding `Oc1c(Cl)cc(Cl)cc1Cl`, the outcome in [2], in [3] and in assay [4] was inactive.

`CN(C)C(=S)S`: the values for the AC50 in assay [1], in [3] and in assay [13] were 0.148 µM (active), 0.488 µM (active) and 5.64 µM (active), respectively. Also, the outcome in assay [2], in assay [4] and in assay [7] was inactive.

In the case of `CNC(=O)CSP(=O)(OC)OC`, the AC50 in [7] was 2.11 µM (active).

In the case of `CCOP(=O)(OCC)SCCSCC`, the result in assay [1], in assay [2], in assay [3] and in assay [4] was inactive.

Consider `CCOC(=O)CCN(SN(C)C(=O)Oc1cccc2c1OC(C)(C)C2)C(C)C`, for which the AC50 was 26 µM (active) in [1], 23.1 µM (active) in [3] and 3.01 µM (active) in [7]. The result in assay [2] and in [4] was inactive.

For the compound `Nc1ccc(N)cc1`, the result in [1], in [2], in [3], in assay [4] and in [15] was inactive.

For `CC(C)(c1ccccc1)c1cc(-n2nc3ccccc3n2)c(O)c(C(C)(C)c2ccccc2)c1`, the result in assay [16] was inactive.

As for `CCOC(=O)C(SP(=S)(OC)OC)c1ccccc1` (stereo unspecified), the outcome in assay [1], in [2] and in assay [4] was inactive. Moreover, the figures for the AC50 in assay [3] and in assay [7] were 35.3 µM (active) and 5 µM (active), respectively.

Turning to `O=C(O)C1(c2ccc3c(c2)OC[C@H](Cc2ccc(-c4ccccc4)cc2)[C@H]3O)CCCC1`, the outcome in [1] and in assay [5] was inactive. In addition, the AC50 in assay [2] is 24.6 µM (active); in [3] it was 16.7 µM (active); in assay [4], 27.3 µM (active).

For the compound `Cc1ccccc1OP(=O)(Oc1ccccc1C)Oc1ccccc1C`, the AC50 in [1] is 26.6 µM (active); in [2], 12.4 µM (active); in assay [3], 12.7 µM (active); in assay [4], 9.8 µM (active).

In the case of `OC(Cc1ccccc1Cl)(Cn1[nH]cnc1=S)C1(Cl)CC1` (stereo unspecified), the outcome in assay [1] and in assay [4] was inactive. The AC50 was 3.97 µM (active) in assay [2], 20 µM (active) in assay [3] and 0.689 µM (active) in [7].
